Some test systems named below: NCI-H23 lung; NCI-H226 lung; NCI-H322M lung; HOP-62 NSCLC; NCI-H460 lung; HOP-92 NSCLC; NCI-H522 lung; A549/ATCC NSCLC; 786-0 renal; COLO 205 colon; DU-145 prostate; K-562 leukemia; MALME-3M melanoma; MDA-MB-231 breast; RXF 393 renal; SF-268 CNS; SF-295 CNS; SF-539 CNS; UACC-257 melanoma; M14 melanoma.
Common to all, as to assay: NCI-60 one-dose screen, 48 h (100 = growth as untreated, 0 = no growth, -100 = all killed)
Conditions in all cases: 10 µM unless noted

This is part of a sample that, as a whole, favours compounds with a hit. Of some 83,000 tested, about 20% had one in any assay.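 Activity criterion: percent growth below 10, measured after cells in 96-well plates were exposed to a single compound concentration for 48 hours.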 Unmarked numbers belong to inactive results. Calls of active or inactive are those of the source.

On to `COc1ccc(NCc2cn(-c3ccc(C(=O)O)cc3)nc2-c2ccc(C(=O)O)cc2)cc1C(F)(F)F`, for which the growth in the test with NCI-H23 lung is 99.8%; in the test on NCI-H226 lung, 98.5%; in the test with NCI-H322M lung, 89.1%; in the test on HOP-62 NSCLC it was 96.6%; in the test with NCI-H460 lung, 100%; in the test with HOP-92 NSCLC, 66.6%. Besides, the growth is 97.8% in the test with NCI-H522 lung; 99.8% with A549/ATCC NSCLC; 90.4% in the test on 786-0 renal; 111% in the test with COLO 205 colon; 96.3% in the test with DU-145 prostate; 111% in the test with K-562 leukemia. Further, the growth in the test on MALME-3M melanoma was 77.9%; in the test on MDA-MB-231 breast it was 81.8%; in the test with RXF 393 renal it was 89.8%; in the test with SF-268 CNS, 99.3%; with SF-295 CNS it was 97.2%; in the test on SF-539 CNS it was 86.7%. The growth with UACC-257 melanoma is 100%; in the test on M14 melanoma, 96.9%.

Consider `O=S(=O)(NCCCNc1nccc(-c2c(-c3cccc(F)c3)nc3occn23)n1)c1cccc2ccccc12`, for which the growth in the test on NCI-H23 lung is 63.9%; in the test with NCI-H226 lung, 36.3%; in the test with NCI-H322M lung, 64.6%; in the test on HOP-62 NSCLC, 74.4%; with NCI-H460 lung it was 18.7%; in the test on HOP-92 NSCLC, 63.9%. Besides, the growth in the test on NCI-H522 lung was 51.1%; in the test with A549/ATCC NSCLC it was 33.5%; in the test on 786-0 renal it was 46.5%; with COLO 205 colon, -18.1% (active); in the test with DU-145 prostate, 41.4%; in the test on K-562 leukemia, 4.01% (active). In addition, the growth was 31.1% in the test on MALME-3M melanoma; -0.0227% (active) with MDA-MB-231 breast; 47.9% with RXF 393 renal; 36.6% with SF-268 CNS; 52.8% in the test on SF-295 CNS; 61.8% in the test on SF-539 CNS. For the same compound, the growth in the test with UACC-257 melanoma was 58.3%; in the test on M14 melanoma, 31.8%.

With `C=C(C)[C@@H]1CC[C@]2(COC(=O)c3ccccc3C(=O)O)CC[C@]3(C)[C@H](CC[C@@H]4[C@@]5(C)CC[C@H](OC(=O)c6ccccc6C(=O)O)C(C)(C)[C@@H]5CC[C@]43C)[C@@H]12`, the growth with NCI-H23 lung was 6.7% [100 µM] (active); in the test with NCI-H226 lung it was 25.9% [100 µM]; in the test with NCI-H322M lung, 30.7% [100 µM]; in the test with HOP-62 NSCLC it was 3.17% [100 µM] (active); in the test with NCI-H460 lung it was 19.7% [100 µM]; in the test with HOP-92 NSCLC it was -22.3% [100 µM] (active). The growth was 46.8% [100 µM] in the test on NCI-H522 lung; 51.3% [100 µM] with A549/ATCC NSCLC; 1.64% [100 µM] (active) with 786-0 renal; 99.3% [100 µM] in the test with COLO 205 colon; 29.7% [100 µM] with DU-145 prostate; 44.7% [100 µM] in the test with K-562 leukemia. For the same compound, the growth is 30.7% [100 µM] in the test with MALME-3M melanoma; -26.2% [100 µM] (active) with MDA-MB-231 breast; -21.9% [100 µM] (active) in the test with RXF 393 renal; 18% [100 µM] in the test with SF-268 CNS; 10.2% [100 µM] with SF-295 CNS; 10.6% [100 µM] with SF-539 CNS. Besides, the growth in the test on UACC-257 melanoma is 92.9% [100 µM]; in the test on M14 melanoma, 29.6% [100 µM].

Regarding `O=C1CC(c2ccc3c(c2)OCO3)Nc2ccccc21` (stereo not given), the growth in the test on NCI-H23 lung is 40.2%; in the test on NCI-H226 lung, 65.3%; with NCI-H322M lung, 51.3%; with HOP-62 NSCLC, 24.2%; with NCI-H460 lung, 10.5%; with HOP-92 NSCLC it was 20.5%. In addition, the growth with NCI-H522 lung is 19.8%; in the test with A549/ATCC NSCLC it was 21.8%; in the test on 786-0 renal, 42.2%; in the test on COLO 205 colon it was -16.4% (active); in the test on DU-145 prostate, 7.64% (active); in the test with K-562 leukemia, 12.4%. For the same compound, the growth in the test with MALME-3M melanoma was 46%; in the test with MDA-MB-231 breast, 38.9%; in the test on RXF 393 renal, -22% (active); in the test with SF-268 CNS, 43.1%; in the test on SF-295 CNS, 4.53% (active); with SF-539 CNS, 0.134% (active). Moreover, the growth with UACC-257 melanoma was 42.3%; with M14 melanoma, -15.8% (active).

Regarding `C=C(C)[C@@H]1CC[C@]2(C)[C@H](C(=O)C=C3[C@@H]4C[C@](C)(C(=O)N5CCN(C)CC5)CC[C@]4(C)CC[C@]32C)[C@@]1(C)CCC#N`, the growth in the test with NCI-H23 lung is -73.6% [100 µM] (active); in the test on NCI-H226 lung it was -68.4% [100 µM] (active); in the test with NCI-H322M lung it was -98.6% [100 µM] (active); in the test with HOP-62 NSCLC, -84.5% [100 µM] (active); with NCI-H460 lung, -89.9% [100 µM] (active); with HOP-92 NSCLC it was -45.6% [100 µM] (active). Besides, the growth was -68.9% [100 µM] (active) in the test with NCI-H522 lung; -67.3% [100 µM] (active) in the test on A549/ATCC NSCLC; -85.5% [100 µM] (active) in the test with 786-0 renal; -69.4% [100 µM] (active) in the test on COLO 205 colon; -51.6% [100 µM] (active) with DU-145 prostate; -4.62% [100 µM] (active) in the test on K-562 leukemia. For the same compound, the growth was -86.5% [100 µM] (active) in the test on MALME-3M melanoma; -92.4% [100 µM] (active) with MDA-MB-231 breast; -86.4% [100 µM] (active) with RXF 393 renal; -76.2% [100 µM] (active) in the test with SF-268 CNS; -88% [100 µM] (active) in the test on SF-295 CNS; -92% [100 µM] (active) with SF-539 CNS. Also, the growth was -77.1% [100 µM] (active) in the test on UACC-257 melanoma and -62.6% [100 µM] (active) with M14 melanoma.

As to `Nc1ccc2c(c1)Cc1cc(NC(=O)C(F)(F)F)ccc1-2`, the growth with NCI-H23 lung was 95.9%; in the test on NCI-H226 lung it was 93.6%; in the test on NCI-H322M lung, 95.5%; with HOP-62 NSCLC, 105%; in the test with NCI-H460 lung, 97.8%; in the test on HOP-92 NSCLC it was 101%. Also, the growth in the test with NCI-H522 lung was 90.3%; with A549/ATCC NSCLC it was 93.6%; with 786-0 renal, 108%; with COLO 205 colon, 109%; with DU-145 prostate it was 99.2%; in the test on K-562 leukemia it was 108%. For the same compound, the growth was 108% in the test on MALME-3M melanoma; 71.2% in the test with MDA-MB-231 breast; 113% in the test on RXF 393 renal; 96.1% in the test on SF-268 CNS; 99.8% in the test with SF-295 CNS; 97.6% in the test with SF-539 CNS. Moreover, the growth in the test on UACC-257 melanoma is 104%; in the test on M14 melanoma, 109%.
